The nature of experiment [1]: compounds binding Alexa647 anti-His antibody – biochemical, small-molecule microarray, 635 nm fluorescence, artefact control for SMM control protein annotation, primary screen (AID 1128).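 Note: score merges feature fluorescence with signal-to-noise for each printed compound spot.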 Particulars: higher = more signal.
Experiment [2] concerns Human papillomavirus type 1a E7 protein (residues 1-88). As to the kind of experiment: HPV1a E7 small-molecule binders, primary screen, biochemical, small-molecule microarray, residues 1-88, 635 nm (AID 1129). Particulars: small-molecule microarray binding, fluorescence 635 nm; higher = more signal.
Experiment [3] addresses Focal adhesion kinase 1 (Homo sapiens) (UniProt Q05397). Nature of the experiment: PTK2 protein binding on printed compound slides – biochemical, small-molecule microarray, 635/667 nm fluorescence, BSA, DTT, primary screen (AID 1130).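 Note: composite of spot emission at 667 nm and signal to noise over triplicate slides.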 Conditions: 635 nm fluorescence, higher = more signal.
The test system of experiment [4] is Fibrinogen (Alexa647-labelled). Nature of the experiment: Alexa647-fibrinogen binding to printed small molecules – biochemical, small-molecule microarray, 635/667 nm fluorescence, artefact control for SMM control-protein annotation, profiling panel (AID 1131).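 Note: z-score merges 667 nm fluorescence with per-spot signal-to-noise over triplicate slides.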 Conditions: fibrinogen-A647 binding fluorescence, higher = more signal.
The target in experiment [5] is Follistatin (Homo sapiens) (UniProt P19883). Nature of the experiment: FST protein binding to printed compounds – biochemical, small-molecule microarray, 635/667 nm fluorescence, primary screen (AID 1132). Conditions: 635 nm fluorescence, higher = more signal.
Chain of Follistatin (Homo sapiens) (P19883 whole entry, looked up): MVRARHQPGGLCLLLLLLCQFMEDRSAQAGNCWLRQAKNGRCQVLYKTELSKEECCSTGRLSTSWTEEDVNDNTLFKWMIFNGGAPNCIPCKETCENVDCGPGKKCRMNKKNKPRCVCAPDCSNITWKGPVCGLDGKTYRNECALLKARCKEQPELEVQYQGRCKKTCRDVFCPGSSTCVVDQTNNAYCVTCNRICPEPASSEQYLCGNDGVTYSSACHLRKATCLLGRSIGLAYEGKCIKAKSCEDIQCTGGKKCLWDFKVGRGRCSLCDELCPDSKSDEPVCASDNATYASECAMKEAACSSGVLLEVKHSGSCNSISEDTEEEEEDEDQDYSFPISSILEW
For experiment [6], the target named is Fibroblast growth factor 2 (Homo sapiens) (UniProt P09038). As to the kind of experiment: basic fibroblast growth factor binding to printed compounds – biochemical, small-molecule microarray, 635/667 nm fluorescence, primary screen (AID 1133). Conditions: FGF2, fluorescence 635/667, higher = more signal.
Chain of Fibroblast growth factor 2 (Homo sapiens) (P09038 whole entry, looked up): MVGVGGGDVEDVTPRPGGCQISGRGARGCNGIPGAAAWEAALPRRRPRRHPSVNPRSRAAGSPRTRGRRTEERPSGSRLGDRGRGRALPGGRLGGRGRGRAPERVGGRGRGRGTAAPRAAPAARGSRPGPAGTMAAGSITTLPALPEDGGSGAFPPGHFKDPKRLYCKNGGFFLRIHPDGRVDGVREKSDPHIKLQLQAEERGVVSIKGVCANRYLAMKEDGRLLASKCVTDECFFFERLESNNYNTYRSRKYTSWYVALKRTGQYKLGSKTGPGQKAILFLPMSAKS
Experiment [7] is described as follows: JC-1 mitochondrial potential readout, lung cancer cells – cell-based, A549, JC-1 fluorescence, basal, 24 h, 100 nL, profiling panel (AID 1138).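 Note: A549 lung adenocarcinoma cells under basal conditions with no added stimulus; test concentration not given here.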 Conditions: higher = more signal.
The subject of the next experiment is Lefty1. Nature of the experiment: Lefty1 protein binding to printed compounds – biochemical, small-molecule microarray, 635/667 nm fluorescence, primary screen (AID 1139). Particulars: fluorescence 635/667, higher = more signal.
In experiment [8] the test system is wheat germ agglutinin (Triticum aestivum), Alexa647-labelled. As to the kind of experiment: Alexa647-WGA lectin binding to printed small molecules – biochemical, small-molecule microarray, 635/667 nm fluorescence, artefact control for SMM control-protein annotation, profiling panel (AID 1140).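 Note: score merges 667 nm feature emission with signal to noise over triplicate slides.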 Conditions: WGA-A647 binding, 635 nm fluorescence, higher = more signal.

The target of experiment [9] is Luciferin 4-monooxygenase (Photinus pyralis) (UniProt P08659). As to the kind of experiment: inhibition of purified Photinus pyralis luciferase – biochemical, luminescence, purified enzyme, 2006 set, primary screen (AID 1141).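 Note: cell-free assay with purified firefly luciferase at 100 ng per well in PBS; test concentration not given here.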 Particulars: purified firefly luciferase, SteadyGlo luminescence, 30 min; higher = more signal, called active from +8 up or from −8 down.
Chain of Luciferin 4-monooxygenase (Photinus pyralis) (P08659 whole entry, looked up): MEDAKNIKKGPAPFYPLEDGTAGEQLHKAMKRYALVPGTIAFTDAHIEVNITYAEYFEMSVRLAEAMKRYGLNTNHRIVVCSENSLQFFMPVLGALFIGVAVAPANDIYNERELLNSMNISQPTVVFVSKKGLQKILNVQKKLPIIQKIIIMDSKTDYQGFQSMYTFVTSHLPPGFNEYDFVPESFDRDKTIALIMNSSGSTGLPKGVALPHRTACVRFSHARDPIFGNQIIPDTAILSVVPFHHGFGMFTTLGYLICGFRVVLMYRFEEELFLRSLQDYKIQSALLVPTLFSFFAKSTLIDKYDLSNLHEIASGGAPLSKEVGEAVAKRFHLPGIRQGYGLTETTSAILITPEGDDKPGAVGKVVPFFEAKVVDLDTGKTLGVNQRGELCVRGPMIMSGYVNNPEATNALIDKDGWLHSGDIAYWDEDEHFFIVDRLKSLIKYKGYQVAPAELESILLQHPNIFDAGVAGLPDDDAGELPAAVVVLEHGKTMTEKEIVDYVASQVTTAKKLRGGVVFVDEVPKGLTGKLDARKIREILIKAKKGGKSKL
The test system of experiment [10] is Wnt5a (protein binding on small-molecule microarray). Nature of the experiment: small molecules binding Wnt5a protein – biophysical, small-molecule microarray, 635/667 nm fluorescence, primary screen (AID 1142).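 Note: fluorescence read at 667 nm with signal to noise per printed feature.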 Particulars: 635 nm fluorescence, higher = more signal.
The nature of experiment [11]: ATP-based viability of Huh7 replicon cells – cell-based, CellTiter-Glo luminescence, basal, 48 h, cytotoxicity control for HCV replication inhibitor project, primary screen (AID 1143).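 Note: Huh7 hepatoma cells carrying a hepatitis C replication reporter with no stimulus; test concentration not given here.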 Conditions: higher = more signal, called active from +8 up or from −8 down.
A short description of experiment [12]: Pseudomonas biofilm growth suppression – PAO1 strain, BacTiter-Glo luminescence, LB-PBS, primary screen (AID 1144). Conditions: P. aeruginosa PAO1 biofilm, 12 h, higher = more signal.
The nature of experiment [13]: basal CRE-LacZ reporter activity in PC12 – cell-based, unstimulated, primary screen (AID 1145). Particulars: no forskolin, luminescence, 4.5 h, higher = more signal, called active from +8 up or from −8 down.
A short description of experiment [14]: forskolin-driven CRE-LacZ activity in PC12 – cell-based, CRE-LacZ reporter, forskolin-stimulated, primary screen (AID 1146).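 Note: PC12 cells with 6xCRE LacZ reporter stimulated by forskolin 10 µM; beta-galactosidase reporter signal reflecting CREB driven transcription.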 Conditions: luminescence, 4.5 h, higher = more signal, called active from +8 up or from −8 down.
The target of experiment [15] is Streptavidin (Streptomyces avidinii) (UniProt P22629). As to the kind of experiment: compounds binding control protein streptavidin – biophysical, small-molecule microarray, 635/667 nm fluorescence, artefact control for SMM compound annotation, primary screen (AID 1147).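 Note: signal reflects streptavidin binding to arrayed compounds as a control protein.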 Conditions: higher = more signal.
Chain of Streptavidin (Streptomyces avidinii) (P22629 whole entry, looked up): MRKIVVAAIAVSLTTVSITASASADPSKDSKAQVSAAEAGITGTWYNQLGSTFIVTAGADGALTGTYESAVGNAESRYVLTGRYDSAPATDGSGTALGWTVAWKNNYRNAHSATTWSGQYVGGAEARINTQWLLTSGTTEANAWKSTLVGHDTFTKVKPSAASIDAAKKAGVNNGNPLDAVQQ
Experiment [16] is described as follows: probe aInhba binding on compound microarray – biochemical, small-molecule microarray, 635/667 nm fluorescence, primary screen (AID 1148).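 Note: score merges 667nm spot fluorescence with signal-to-noise for antibody binding to printed compounds.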 Conditions: higher = more signal.
The target in experiment [17] is Torsin-1A (Homo sapiens) (UniProt O14656). As to the kind of experiment: TOR1A wild-type binding on microarray – cell lysate, small-molecule microarray, lysate, 635/667 nm, primary screen (AID 1149). Particulars: COS7 hTOR1A-WT lysate, 635 nm fluorescence, higher = more signal.
Chain of Torsin-1A (Homo sapiens) (O14656 whole entry, looked up): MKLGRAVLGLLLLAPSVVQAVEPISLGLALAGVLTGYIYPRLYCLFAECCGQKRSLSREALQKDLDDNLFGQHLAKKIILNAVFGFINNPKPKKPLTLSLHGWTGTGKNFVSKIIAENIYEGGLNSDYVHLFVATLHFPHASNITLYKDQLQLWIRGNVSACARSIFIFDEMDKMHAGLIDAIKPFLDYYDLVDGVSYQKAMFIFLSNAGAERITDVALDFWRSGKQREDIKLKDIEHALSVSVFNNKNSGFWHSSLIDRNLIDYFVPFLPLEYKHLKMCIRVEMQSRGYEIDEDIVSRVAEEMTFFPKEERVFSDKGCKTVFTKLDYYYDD
Experiment [18] has the same target. Nature of the experiment: torsin A mutant lysate binding on microarrays – cell lysate, small-molecule microarray, COS7 lysate, 635/667 nm fluorescence, primary screen (AID 1150).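 Note: score pools 667 nm emission and signal to noise measuring lysate protein binding.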 Conditions: COS7 hTOR1A mutant lysate, 635 nm fluorescence, higher = more signal.
Experiment [19] deals with Sonic hedgehog protein (Shh). As to the kind of experiment: Sonic hedgehog microarray binding compounds – biochemical, small-molecule microarray, 635/667 nm fluorescence, primary screen (AID 1151).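 Note: Shh protein binding to compounds spotted on small-molecule microarray slides; score combines spot fluorescence intensity with signal-to-noise across triplicate slides.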 Particulars: 635 nm fluorescence, higher = more signal.

These results are taken from PubChem BioAssay.

The source made the active and inactive calls. Unless noted, the rule behind the calls is not given here.

Chain of Focal adhesion kinase 1 (Homo sapiens) (Q05397 whole entry, looked up): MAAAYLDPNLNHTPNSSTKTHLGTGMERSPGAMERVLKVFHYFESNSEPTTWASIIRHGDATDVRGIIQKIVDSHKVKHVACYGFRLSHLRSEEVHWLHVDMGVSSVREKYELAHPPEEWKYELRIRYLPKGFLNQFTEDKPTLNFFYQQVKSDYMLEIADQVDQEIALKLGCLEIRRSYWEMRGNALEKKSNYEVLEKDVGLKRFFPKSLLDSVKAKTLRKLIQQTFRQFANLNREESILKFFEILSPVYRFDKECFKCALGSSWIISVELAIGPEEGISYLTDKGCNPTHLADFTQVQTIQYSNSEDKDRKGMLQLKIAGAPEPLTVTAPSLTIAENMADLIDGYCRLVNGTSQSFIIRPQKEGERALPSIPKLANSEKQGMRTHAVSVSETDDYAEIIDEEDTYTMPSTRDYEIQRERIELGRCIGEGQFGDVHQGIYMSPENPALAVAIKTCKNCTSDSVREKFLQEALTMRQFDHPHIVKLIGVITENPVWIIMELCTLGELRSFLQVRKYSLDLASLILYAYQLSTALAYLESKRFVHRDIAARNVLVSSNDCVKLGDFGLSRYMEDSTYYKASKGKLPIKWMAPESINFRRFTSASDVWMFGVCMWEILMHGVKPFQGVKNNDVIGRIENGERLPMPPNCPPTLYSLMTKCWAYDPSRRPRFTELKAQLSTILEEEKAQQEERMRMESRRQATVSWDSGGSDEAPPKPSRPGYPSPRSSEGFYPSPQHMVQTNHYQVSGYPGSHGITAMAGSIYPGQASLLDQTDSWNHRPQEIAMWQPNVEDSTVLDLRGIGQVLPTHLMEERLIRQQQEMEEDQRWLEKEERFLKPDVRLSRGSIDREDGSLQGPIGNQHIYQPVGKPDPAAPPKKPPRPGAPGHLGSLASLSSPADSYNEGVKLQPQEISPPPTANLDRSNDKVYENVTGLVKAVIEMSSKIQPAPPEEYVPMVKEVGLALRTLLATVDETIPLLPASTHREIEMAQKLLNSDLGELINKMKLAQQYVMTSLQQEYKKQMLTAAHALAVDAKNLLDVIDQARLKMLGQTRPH

On to `COc1ccc([Si](C)(C)[C@H]2[C@H](CCO)O[C@@]3(C(=O)N(Cc4cccc(N5CCCCC5=O)c4)c4ccccc43)[C@@H]2C)cc1`, for which the composite z-score is 1.16 in [1]; 1.15 in experiment [2]; 0.362 in experiment [3]; 0.848 in experiment [4]; 1.26 in experiment [5]; 0.403 in experiment [6]. For the same molecule, the composite z-score in the experiment with Lefty1 was 1.06; in experiment [8], 0.418; in [10], 0.416; in [15] it was 0.569; in [16] it was -0.116; in the experiment with Torsin-1A (Homo sapiens) [17], -0.0387. For the same molecule, the composite z-score in the experiment with Torsin-1A (Homo sapiens) [18] was determined as 0.299; in [19], 1.5. The z-score is 0.589 in experiment [7]; -1.34 (inactive) in [9]; -7.87 (inactive) in [11]; -1.05 (inactive) in experiment [12]; 2.39 (inactive) in experiment [13]; -1.82 (inactive) in [14].
In the case of `C=CC[C@]1(C(=O)N(C)C)N=C(c2ccc(OCCCO)cc2)O[C@H]1c1ccccc1N=[N+]=[N-]`, the composite z-score in [1] was 2.04; in experiment [2] it was 1.22; in experiment [3], 0.264; in experiment [4], 1.02; in experiment [5], 0.899; in experiment [6] it was -0.267. The composite z-score in the experiment on Lefty1 was -0.0297; in experiment [8], 1.25; in [10] it was 0.596; in experiment [15] it was 1.61; in experiment [16], -0.0136; in the experiment with Torsin-1A (Homo sapiens) [17], 0.73. The figures for the composite z-score (with Torsin-1A (Homo sapiens) [18]; in experiment [19]) were 0.696 and -1.32, respectively. Besides, the z-score in experiment [7] was 1.08; in experiment [9], -9.41 (active); in experiment [11] it was -2.58 (inactive); in experiment [12] it was 0.00404 (inactive); in [13], 1.99 (inactive); in experiment [14], -1.23 (inactive).
On to `CC(C)CN1C(=O)[C@@]2(c3ccc([N+](=O)[O-])cc3)CC(=O)N(CC34CC5CC(CC(C5)C3)C4)[C@@H]2c2ccc(CO)cc21`, for which the composite z-score was 2.34 in experiment [1]; -0.636 in experiment [2]; -0.253 in experiment [3]; 0.233 in [4]; -1.16 in [5]; -1.14 in experiment [6]. Also, the composite z-score is -0.969 in the experiment on Lefty1; -0.323 in experiment [8]; -0.765 in [10]; -0.877 in experiment [15]; -0.128 in experiment [16]; -1.22 in the experiment with Torsin-1A (Homo sapiens) [17]. Moreover, the composite z-score with Torsin-1A (Homo sapiens) [18] was -1.08; in [19], -1.51. Besides, the z-score is -0.422 in experiment [7]; 0.0209 (inactive) in experiment [9]; -4.16 (inactive) in experiment [11]; -1.58 (inactive) in experiment [12]; -0.348 (inactive) in experiment [13]; 0.134 (inactive) in experiment [14].
Turning to `COCCOC(=O)N1C(=O)[C@@]2(c3ccccc31)[C@H](c1ccc(OCCO)cc1)N1[C@H](c3ccccc3)[C@H](c3ccccc3)OC(=O)[C@H]1[C@@H]2C(=O)Nc1nc2ccccc2s1`, the composite z-score in experiment [1] amounted to 1.6; in experiment [2] it was 1.2; in [3], 0.72; in experiment [4], 0.942; in experiment [5], 1.24; in experiment [6] it was 1.05. The composite z-score with Lefty1 is 0.518; in experiment [8], 0.433; in experiment [10], 0.528; in [15] it was 0.962; in experiment [16], 0.239; in the experiment with Torsin-1A (Homo sapiens) [17] it was 0.73. Moreover, the composite z-score worked out at 0.558 with Torsin-1A (Homo sapiens) [18] and 1.1 in [19]. In addition, the z-score is -2.22 in experiment [7]; -2.98 (inactive) in experiment [9]; -1.49 (inactive) in experiment [11]; -0.58 (inactive) in experiment [12]; 0.505 (inactive) in experiment [13]; 11.9 (active) in [14].
Turning to `CCOC(=O)C[C@H]1[C@H](OC(=O)c2ccccc2-c2ccccc2)[C@@H](NC(=O)CC(C)C)c2cc(OCCCO)ccc2N1C(=O)c1ccc2ccccc2n1`, the composite z-score in [1] is -0.123; in experiment [2], 0.304; in experiment [3] it was 0.162; in experiment [4], 0.335; in [5], 0.323; in experiment [6] it was 0.318. In addition, the composite z-score in the experiment on Lefty1 is 0.76; in [8] it was 0.152; in [10], 0.0056; in experiment [15], 0.543; in experiment [16], -0.016; with Torsin-1A (Homo sapiens) [17], 0.0167. Also, the composite z-score came to 0.0401 with Torsin-1A (Homo sapiens) [18] and 0.196 in experiment [19]. The z-score in experiment [7] was 0.488; in [9], 0.365 (inactive); in experiment [11], -0.431 (inactive); in experiment [12] it was 1.51 (inactive); in experiment [13] it was 8.37 (active); in experiment [14] it was 0.724 (inactive).
